Assay outcomes deposited in PubChem by Sanford-Burnham Center for Chemical Genomics.
Cardio protect: modulators protecting cardiomyocytes from myocardial damage; H9c2 cardiomyocytes, H2O2 injury protection, ATPLite, 2 h; protection from H2O2 cell death, % at 20 µM; 0.63% of 360,000 active; AID 588492;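 active = compounds giving at least 50% protection of heart cells from peroxide-induced death in the single-dose screen, raw or plate-pattern-corrected value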;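 also: 0% = DMSO wells with peroxide and 100% = DMSO wells without peroxide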
CRFBP-R2 block: blocks CRF-induced signaling of the CRF-BP/CRF-R2 complex; HEK293 CRF-R2/CRF-BP, CRF-induced calcium fluorescence; inhibition, % at 11.8 µM; 0.59% of 350,000 active;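 active = inhibition of the ligand-induced calcium signal above about 50% at the single tested concentration, limit read from the data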
aDG glyco act: increases alpha dystroglycan glycosylation | 0.22% of 360,000 active | activation, % at 10 µM | Pro5-aDG cells, alpha-DG glycosylation AlphaScreen (IIH6); 0% Pro5, 100% B10-LARGE cell signal;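 active = activation of at least 8% versus controls, or a plate z-score of at least 8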;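 also: Pro5 are CHO cells carrying HIG-tagged alpha-DG that lacks glycosylation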
CRFR2-BP ag: agonists of human CRF-binding protein/CRF-R2 receptor complex | activation, % at 13.2 µM | 0.46% of 350,000 active | HEK293 CRF-R2/CRF-BP, calcium dye fluorescence (FLIPR); percent of saturating CRF peptide response;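 active = activation of at least 50%, plus an integration ratio under a set limit after plate pattern correction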;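 also: plate controls were neutral control wells without compound for no effect and CRF at EC100 for full effect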
PfGluPho inh: PfG6PD (Plasmodium falciparum) enzyme inhibition. PfGluPho enzyme, NADPH resazurin-diaphorase fluorescence. inhibition, % at 20 µM. 0.78% of 350,000 active. AID 504690;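 active = inhibition reaching at least a set limit at 20 µM in the primary screen, cut at about 59% in these data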;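 also: 0% = DMSO wells with substrate and 100% = DMSO wells lacking glucose-6-phosphate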
FAS TE block: blocks the thioesterase domain of human fatty acid synthase | P49327 | recombinant FAS-TE, OMFH fluorogenic substrate, fluorescence endpoint | inhibition, % at 15 µM | 0.67% of 360,000 active | AID 602261;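 active = compounds whose normalised, plate-corrected inhibition of enzyme fluorescence in the single-dose primary screen is 50% or more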;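 also: 0% = DMSO with enzyme and 100% = substrate without enzyme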
FAS-TE inh conf: confirmation of human fatty acid synthase thioesterase inhibitors; shares compounds with FAS TE block; recombinant FAS-TE, OMFH fluorogenic substrate, fluorescence; inhibition, % at 15 µM; 45% of 2,300 active; AID 624325;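 active = compounds inhibiting the enzyme by at least 50% at 15 µM in any one of the replicates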;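 also: 0% = enzyme with DMSO only and 100% = wells lacking enzyme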
* marks the source's active call; other numbers are inactive results; . = no result given. An excerpt weighted towards active compounds, which were near 3.2% of everything screened.

SMILES	Cardio protect	CRFBP-R2 block	aDG glyco act	CRFR2-BP ag	PfGluPho inh	FAS TE block	FAS-TE inh conf
N#CCCSc1nc(N2CCOCC2)c2c(c1C#N)CCCC2	3	-18	6	-3	36	55*	62*
Cc1ccc(NC(=O)CSc2nnc3c(n2)[nH]c2ccccc23)cc1	0	-14	0	1	7	-7	.
O=C1CC(c2ccccc2)CC2=C1C1(CCCC1)N=C(Nc1nc3ccccc3o1)N2 (stereo unspecified)	-5	.	0	.	.	69*	10
CN(CC(=O)Nc1ccc(S(=O)(=O)N(C)C)cc1)Cc1ccc(C(F)(F)F)cc1	-15	-25	0	0	16	53*	40
C=CCn1c(C)c(C(C)=O)c(N2CCN(C(c3ccccc3)c3ccccc3)CC2)nc1=S	13	9	1	0	12	58*	0
CC(C)(C)NC(=O)c1ccc(COc2ccc(Cl)cc2Cl)o1	-12	-3	0	-1	-2	65*	21
CC12COC3(C(=O)N4CCN(c5ccccn5)CC4)CC1CCC32C (stereo unspecified)	-4	-5	0	-1	-11	-2	.
CC1(C)OC(=O)C2=C(C[C@@H](CCC(F)(F)F)O[C@H]2c2ccc(F)cc2)O1	2	.	0	.	.	7	.
Cc1ccc(C(=O)OCc2nnc(-c3ccccc3)o2)s1	-4	27	0	-7	-15	5	.
COc1ccc([C@@H]2[C@@H]3C(=O)N(C(C)(C)C)C(=O)[C@@H]3[C@]3(Cc4ccc(Cl)cc4)C(=O)N(c4cccc(Br)c4)C(=O)N23)cc1	-5	-1	0	5	5	95*	22
O=C(/C=C/c1cc([N+](=O)[O-])ccc1OC(F)F)NCc1ccc(F)cc1	-1	15	0	-4	-1	72*	86*
COc1ccccc1N1CCN(CCCNC(=O)C2CCCN(c3ncnc4c3nc3n4CCCCC3)C2)CC1 (stereo unspecified)	6	4	0	-2	3	1	.
COc1ccc([C@@H]2[C@@H]3C(=O)N(C(C)(C)C)C(=O)[C@@H]3[C@]3(Cc4ccc(Cl)cc4)C(=O)N(c4cccc(F)c4)C(=O)N23)cc1	-2	3	1	1	12	72*	31
Cn1ccc2c(-c3ccc4[nH]ccc4c3)cc3c(c21)C1CCC3O1 (stereo unspecified)	3	.	1	.	.	9	.
CCOc1cc(/C=N/O)cc(Br)c1OCC	12	4	0	1	2	-5	.
O=S(=O)(c1ccc(Cl)cc1)N1CCN=C1SCc1cccc(Cl)c1	-11	-13	0	5	43	51*	14
CC1(C(=O)NS(=O)(=O)c2cccc(C#N)c2)CCN1C(=O)c1ccco1 (stereo unspecified)	0	.	0	.	.	-9	.
CN(C)S(=O)(=O)c1ccc(C(=O)Nc2cc(S(=O)(=O)Nc3ccccc3Cl)ccc2N2CCCCC2)cc1	8	15	0	-2	-4	73*	22
O=C(COC(=O)c1cc([N+](=O)[O-])ccc1N1CCOCC1)c1ccccc1Cl	1	4	0	-3	15	46	.
O=C(NCc1ccccc1)c1cc(C2COCCN2C(=O)C2CC2)on1 (stereo unspecified)	0	.	0	.	.	-11	.
CCOC1=C2[C@H](c3ccccc3)N(S(=O)(=O)c3ccc(C)cc3)[C@H](C(C)C)[C@H]2n2c(=O)n(-c3ccccc3)c(=O)n2C1	3	.	0	.	.	60*	18
Cc1ccc(N2C(=O)N3[C@H]4c5ccccc5OC[C@@H]4[C@@H](c4ccccc4)[C@@]3(C)C2=O)cc1	1	0	0	3	4	55*	30
Cc1ccc(S(=O)(=O)NN=Cc2ccccc2Cl)cc1	-3	27	0	-2	-7	-5	.
CCOC1=C2CN(S(=O)(=O)c3ccc(C)cc3)[C@H](c3cccc4ccccc34)C[C@H]2[C@H]2C(=O)N(c3ccccc3)C(=O)[C@H]2C1	1	.	0	.	.	77*	24
CC(Cc1ccccc1)NC(=O)c1cc([N+](=O)[O-])ccc1Cl (stereo unspecified)	8	4	0	-4	-2	58*	70*
SMILES	Cardio protect	CRFBP-R2 block	aDG glyco act	CRFR2-BP ag	PfGluPho inh	FAS TE block	FAS-TE inh conf
CS(=O)(=O)c1ccc(NS(=O)(=O)c2ccc(Cl)c(C(=O)NCc3ccco3)c2)cc1	-1	-5	0	4	-3	-8	.
CN1C(C(=O)NCc2cccc(Br)c2)CC2Cn3c(nc4cc(Cl)c(Cl)cc43)C21 (stereo unspecified)	-16	6	1	-1	-1	57*	44*
CC(/C=N/NC(=O)c1ccncc1)=C\c1ccc(C(C)C)cc1	36	-35	0	1	2	2	.
O=C(CN1CCN(S(=O)(=O)c2ccccc2)CC1)Nc1ccc(Cl)c([N+](=O)[O-])c1	-6	2	3	4	30	78*	18
O=C(NC1CCCC1)c1cccc(S(=O)(=O)N2CCCC2)c1	1	-2	0	-1	-2	-4	.
O=C(NNC(=O)c1ccc(S(=O)(=O)N2CCCCC2)cc1)c1ccccc1	2	-21	0	-1	-7	0	.
CC(C)N1CCc2c(sc(NC(=O)Cc3ccccc3)c2C(N)=O)C1	14	-49	0	3	-6	-5	.
CCOc1ccccc1N(CC(=O)NC1CCCCC1)C(=O)c1nsc(Cl)c1Cl	-6	0	1	-1	-1	50*	18
CCOC(=O)CC1(C)Sc2ccccc2N1S(=O)(=O)c1ccc(C)cc1 (stereo unspecified)	.	.	0	.	.	.	.
Cc1ccc(-n2cccn2)c(CN2CCCC(C(=O)c3ccc4c(c3)OCO4)C2)c1 (stereo unspecified)	-8	8	2	-1	-8	2	.
CC#CC(=O)N1CCCC(Cc2cccc(OC)c2)(C(=O)OCC)C1 (stereo unspecified)	6	4	0	0	2	-2	.
CN(c1ccccc1)S(=O)(=O)c1ccc(NC(=O)c2ccco2)cc1	-2	-48	0	3	4	6	.
COc1cccc(-n2cnnc2SC(C)C(=O)NC2CCCC2)c1 (stereo unspecified)	1	-16	0	-1	-8	-6	.
COc1cc(NC(=S)N2CCC(C(O)(c3ccccc3)c3ccccc3)CC2)cc(OC)c1	-6	11	1	0	10	53*	32
COc1ccc(-n2cnc3c(sc4nc(N5CCOCC5)c5c(c43)CCCC5)c2=O)cc1	-1	8	0	0	-1	63*	5
